Measurements: PubChem BioAssay (NCATS)
Records with an inconclusive call do not appear. Active and inactive are the calls of the source. Unless noted, calls follow the shape of the dose curve; as a rule, active = well fitted curve in the direction sought with a large enough effect; inconclusive = small, poorly fitted or top-dose-only effect, or another doubt; inactive = no such curve, though single readings can be large; an effect the other way counts as inactive or inconclusive.

Key:
[1] = target: Lysosomal acid glucosylceramidase (Homo sapiens) (UniProt P04062); assay: Glucocerebrosidase-p2 (AID 348; in the data active = potency below about 10 µM; also: potency is read from the fitted curve at half-maximal effect); conditions: purified GBA, blue fluorogenic substrate, 40 min
Lysosomal acid glucosylceramidase (Homo sapiens), sequence (P04062 whole entry, looked up): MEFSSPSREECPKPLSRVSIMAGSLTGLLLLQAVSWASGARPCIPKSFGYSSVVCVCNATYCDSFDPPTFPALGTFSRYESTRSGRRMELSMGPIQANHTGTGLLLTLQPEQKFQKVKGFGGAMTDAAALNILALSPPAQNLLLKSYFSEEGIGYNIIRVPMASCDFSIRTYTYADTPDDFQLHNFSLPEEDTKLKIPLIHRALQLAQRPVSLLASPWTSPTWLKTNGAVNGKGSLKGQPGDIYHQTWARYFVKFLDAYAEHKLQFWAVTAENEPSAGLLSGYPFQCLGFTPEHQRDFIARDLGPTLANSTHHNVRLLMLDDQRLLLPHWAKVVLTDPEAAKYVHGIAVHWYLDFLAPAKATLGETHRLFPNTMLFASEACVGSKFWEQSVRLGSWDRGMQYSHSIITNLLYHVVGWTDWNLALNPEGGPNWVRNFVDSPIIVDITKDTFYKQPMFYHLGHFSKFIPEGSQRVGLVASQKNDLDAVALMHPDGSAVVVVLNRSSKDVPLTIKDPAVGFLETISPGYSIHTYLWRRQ
Method in brief: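 Compounds titrated from 0.6 nM upwards against 0.2 nM enzyme in pH 5.9 citric acid/KH2PO4, taurocholate, tween-20; blue fluorogenic substrate 80 uM, 40 min room temperature, stopped and read Ex 365/Em 440 for AC50.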

[2] = AP1 Signaling Pathway (AID 357; active = well fitted curve in either direction with a large enough effect, not every such curve was filed as active;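 also: ME-180 reporter cells stimulated with EGF at its EC50 level; % is scaled to controls: 0 for no effect and ±100 for the full control effect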); conditions: ME-180 AP-1-bla reporter, EGF-induced, beta-lactamase ratio, 5 h; at 7.69 µM (top of the series) unless noted
Method in brief: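 Modulation of EGF-driven AP-1 transcription was assessed with a beta-lactamase reporter in ME-180 cells. Compound and EC50 EGF were co-incubated 5 hours at 37 °C before 2.5-hour CCF4 loading at room temperature and dual-emission reading.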

[3] = Stat Signaling Pathway (AID 446; active = well fitted curve in either direction with a large enough effect, not every such curve was filed as active;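 also: ME-180 cervical cancer cells given 40 pM IL-6 alongside compound; SIE-controlled beta-lactamase reporter measured as 460/530 nm FRET emission ratio; % is scaled to controls: 0 for no effect and ±100 for the full control effect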); conditions: ME-180 SIE beta-lactamase reporter, IL-6 stimulated, 5 h; at 7.69 µM (top of the series) unless noted
Method in brief: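 Reporter line: ME-180 cervical carcinoma, SIE-beta-lactamase. Treatment: compound with 40 pM IL-6, 5 hrs, 37 C, in low-serum OPTI-MEM with 10 mM HEPES pH 7.3. Detection: 460/530 nm fluorescence.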

[4] = target: Glucocorticoid receptor (Homo sapiens) (UniProt P04150); assay: GR-EFC Redistribution (AID 451; calls by dose curve; also: potency is read from the fitted curve at half-maximal effect); conditions: CHO-K1 GR-EFC translocation, beta-gal luminescence, 2 h
Glucocorticoid receptor (Homo sapiens), sequence (P04150 whole entry, looked up, the tested form may be a part): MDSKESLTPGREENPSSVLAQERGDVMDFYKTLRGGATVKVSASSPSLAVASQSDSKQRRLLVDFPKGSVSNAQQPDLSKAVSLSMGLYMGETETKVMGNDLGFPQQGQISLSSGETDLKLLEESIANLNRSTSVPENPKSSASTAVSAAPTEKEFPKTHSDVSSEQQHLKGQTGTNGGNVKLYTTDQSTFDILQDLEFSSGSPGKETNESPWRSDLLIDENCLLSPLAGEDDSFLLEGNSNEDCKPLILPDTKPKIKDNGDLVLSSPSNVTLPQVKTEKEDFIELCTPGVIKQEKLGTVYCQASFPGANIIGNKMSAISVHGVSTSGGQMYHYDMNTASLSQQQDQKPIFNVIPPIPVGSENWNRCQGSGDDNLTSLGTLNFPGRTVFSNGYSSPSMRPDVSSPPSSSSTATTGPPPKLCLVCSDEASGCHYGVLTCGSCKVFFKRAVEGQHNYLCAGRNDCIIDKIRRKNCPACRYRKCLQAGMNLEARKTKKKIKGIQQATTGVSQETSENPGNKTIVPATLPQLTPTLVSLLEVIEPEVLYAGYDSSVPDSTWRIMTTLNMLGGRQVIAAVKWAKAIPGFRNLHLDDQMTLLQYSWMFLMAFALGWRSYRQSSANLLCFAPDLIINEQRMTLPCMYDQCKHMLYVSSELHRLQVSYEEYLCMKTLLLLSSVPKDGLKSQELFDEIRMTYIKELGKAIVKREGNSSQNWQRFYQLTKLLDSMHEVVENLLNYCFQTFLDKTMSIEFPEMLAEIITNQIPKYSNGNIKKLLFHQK
Method in brief: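 Translocation of GR-ED fusion to nuclear EA restores b-gal, read by luminescence after 1 h room-temperature detection. Engineered CHO-K1 biosensor cells, 1,000/well, exposed 2 h at 37 C to titrations up to 46 uM final.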

[5] = target: Mitogen-activated protein kinase 10 (Mus musculus) (UniProt Q61831); assay: JNK3 AlphaScreen Assay (AID 530; active = well fitted curve in either direction with a large enough effect, not every such curve was filed as active;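 also: kinase came from lysate of stimulated human HepG2 cells; signal reports phosphorylation of biotinylated GST-cJun 1-79 at Ser73 with 10 µM ATP; % is scaled to controls: 0 for no effect and ±100 for the full control effect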); conditions: JNK3 lysate, c-Jun phosphorylation; series mostly up to 57.1 µM
Method in brief: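 Room-temperature AlphaScreen kinase assay; pre-activated HepG2 lysate as JNK3 source, biotin-GST-cJun(1-79) substrate, 10 uM ATP, compound 15 min preincubation.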

[6] = target: 3',5'-cyclic-AMP phosphodiesterase 4B (Homo sapiens) (UniProt Q07343); assay: qHTS Assay for Inhibitors of PDE-IV (AID 607; active = well fitted activation curve with a large enough effect in the main read-out, with a control signal flat, not every such curve was filed as active; also: % of control where 0% means no effect); conditions: HEK293 ACTOne CNG channel cells, membrane potential fluorescence; series mostly up to 22.9 µM
3',5'-cyclic-AMP phosphodiesterase 4B (Homo sapiens), sequence (Q07343 whole entry, looked up): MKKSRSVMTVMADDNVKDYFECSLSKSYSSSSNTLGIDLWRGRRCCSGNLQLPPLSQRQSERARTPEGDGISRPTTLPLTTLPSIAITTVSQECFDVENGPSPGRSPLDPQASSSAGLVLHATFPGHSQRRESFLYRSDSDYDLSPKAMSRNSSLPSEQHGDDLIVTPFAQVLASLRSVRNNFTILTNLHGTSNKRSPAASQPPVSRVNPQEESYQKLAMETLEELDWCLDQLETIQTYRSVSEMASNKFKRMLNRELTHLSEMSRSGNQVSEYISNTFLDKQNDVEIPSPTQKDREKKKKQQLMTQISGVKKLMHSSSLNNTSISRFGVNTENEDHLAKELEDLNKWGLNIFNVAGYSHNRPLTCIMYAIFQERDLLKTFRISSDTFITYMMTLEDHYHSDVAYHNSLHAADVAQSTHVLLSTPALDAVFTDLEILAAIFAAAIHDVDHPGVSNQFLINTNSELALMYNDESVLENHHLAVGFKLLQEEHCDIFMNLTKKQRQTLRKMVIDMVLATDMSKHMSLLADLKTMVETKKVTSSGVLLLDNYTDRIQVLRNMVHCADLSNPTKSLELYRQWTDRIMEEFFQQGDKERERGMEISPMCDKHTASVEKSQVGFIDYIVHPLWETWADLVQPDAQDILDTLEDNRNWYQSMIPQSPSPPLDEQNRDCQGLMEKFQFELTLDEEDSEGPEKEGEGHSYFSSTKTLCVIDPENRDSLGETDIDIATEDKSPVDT
Method in brief: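 Cell-based read-out of cAMP via a modified cyclic nucleotide-gated channel and membrane potential dye (535/590 nm) in HEK293 cells expressing PDE4 endogenously. Compounds tested up to 22.9 uM final; 100 uM RO 20-1724 reference.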

[7] = qHTS Assay for Identification of Small Molecule Agonists for Hypoxia Response Element Signaling Pathway (AID 914; active = well fitted activation curve with a large enough effect in the signal ratio, with a control signal flat, not every such curve was filed as active; the % refers to the signal ratio; also: potency is read from the fitted curve at half-maximal effect); conditions: ME-180 (cervical carcinoma) HRE-bla reporter, beta-lactamase ratio, CoCl2, 17 h; activation: stronger effect = higher value
Method in brief: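 Compounds in a titration series were added to ME-180 reporter cells alongside an EC50 level of CoCl2. After 17 hours, beta-lactamase activity was read as the 460nm/530nm emission ratio of CCF4, giving AC50 values.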

[8] = qHTS Assay for Lipid Storage Modulators (AID 1519; calls by dose curve); conditions: Drosophila S3 cells, BODIPY lipid droplet/cell ratio, laser cytometry, cells loaded with oleic acid; for activity change, negative = inhibition: at 57.5 µM (top of the series)
Method in brief: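 Cells seeded at 5,000 per well were treated with compounds over a concentration series and loaded with oleic acid (400 uM, as added). Lipid droplet fluorescence (488 nm excitation, 500-530 nm channel) was read by laser-scanning cytometry and normalized to 20 uM Triacsin C.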

[9] = Primary qHTS for small molecule stabilizers of the endoplasmic reticulum resident proteome: Secreted ER Calcium Modulated Protein (SERCaMP) assay (AID 1508630); conditions: SH-SY5Y GLuc-SERCaMP (Gaussia luciferase released on ER calcium loss) secretion, thapsigargin, luminescence; series mostly up to 38.4 µM; also: % is scaled to controls: 0 for no effect and ±100 for the full control effect
Method in brief: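 GLuc-SERCaMP-expressing SH-SY5Y cells, pretreated 16 h with compound, are challenged with thapsigargin to empty ER calcium stores; after 4 h, coelenterazine is added directly to the medium and luminescence is imaged.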

[10] = target: Cytochrome P450 1A2 (Homo sapiens) (UniProt P05177); assay: p450-cyp1a2 (AID 410; calls by dose curve; also: potency is read from the fitted curve at half-maximal effect;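 as to activity change, negative = inhibition: -100% = full effect of reference inhibitor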); conditions: recombinant CYP1A2, luciferin-ME demethylation, luminescence; series mostly up to 57 µM
Cytochrome P450 1A2 (Homo sapiens), sequence (P05177 whole entry, looked up): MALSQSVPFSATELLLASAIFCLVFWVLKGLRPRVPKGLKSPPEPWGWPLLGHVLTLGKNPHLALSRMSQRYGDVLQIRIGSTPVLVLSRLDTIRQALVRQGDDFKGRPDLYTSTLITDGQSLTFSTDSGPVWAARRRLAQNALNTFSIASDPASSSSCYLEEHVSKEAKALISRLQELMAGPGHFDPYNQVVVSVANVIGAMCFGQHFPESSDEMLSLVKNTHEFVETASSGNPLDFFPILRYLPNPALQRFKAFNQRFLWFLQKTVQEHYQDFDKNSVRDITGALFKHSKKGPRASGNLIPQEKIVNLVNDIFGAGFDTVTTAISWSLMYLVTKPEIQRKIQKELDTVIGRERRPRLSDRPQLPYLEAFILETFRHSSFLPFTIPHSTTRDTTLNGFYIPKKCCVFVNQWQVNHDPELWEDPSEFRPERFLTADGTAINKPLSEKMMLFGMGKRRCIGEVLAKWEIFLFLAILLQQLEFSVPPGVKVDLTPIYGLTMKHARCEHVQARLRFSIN
Method in brief: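 Inhibition was calculated relative to 57 uM furafylline (full inhibition). The reaction used human CYP1A2 at 20nM with Luciferin-ME at its Km, 100uM, driven by an NADPH-regenerating system for 60 min at room temperature.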

[11] = target: Glucocorticoid receptor (Homo sapiens) (UniProt P04150); assay: GR-GFP Redistribution (AID 450;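 active = compounds whose dose series gives a full or clear partial fitted curve of increased nuclear translocation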; also: potency is read from the fitted curve at half-maximal effect); conditions: U2OS GR-GFP nuclear translocation, laser cytometry, 2 h
[12] = target: Cytochrome P450 3A4 (Homo sapiens) (UniProt P08684); assay: qHTS Assay for Inhibitors and Substrates of Cytochrome P450 3A4 (AID 884); conditions: recombinant CYP3A4, Luciferin-PPXE luminescence; series mostly up to 57.1 µM; also: potency is read from the fitted curve at half-maximal effect; nearly all actives have a fitted effect of over 50% in size
Cytochrome P450 3A4 (Homo sapiens), sequence (P08684 whole entry, looked up): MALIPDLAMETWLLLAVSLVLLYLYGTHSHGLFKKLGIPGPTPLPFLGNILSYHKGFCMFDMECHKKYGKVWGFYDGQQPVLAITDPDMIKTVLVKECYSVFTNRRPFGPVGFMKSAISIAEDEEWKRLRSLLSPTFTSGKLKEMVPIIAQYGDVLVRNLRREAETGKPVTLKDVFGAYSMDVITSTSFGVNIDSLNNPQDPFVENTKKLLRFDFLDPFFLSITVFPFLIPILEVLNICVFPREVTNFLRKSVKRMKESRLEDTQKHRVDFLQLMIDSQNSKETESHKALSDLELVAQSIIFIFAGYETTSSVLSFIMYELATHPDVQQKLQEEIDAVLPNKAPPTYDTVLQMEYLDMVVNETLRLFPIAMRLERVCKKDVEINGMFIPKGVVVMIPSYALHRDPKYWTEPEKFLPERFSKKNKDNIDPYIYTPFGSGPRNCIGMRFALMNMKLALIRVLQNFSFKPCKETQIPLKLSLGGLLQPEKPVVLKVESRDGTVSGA
Method in brief: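 20 nM human CYP3A4 with 25 uM Luciferin-PPXE (at KM) in 200 mM KPO4, preincubated 10 min with compound; NADPH regeneration started a 60 min RT reaction. Luciferin detected by luminescence, normalized to 57 uM ketoconazole as full inhibition.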

[13] = target: Cytochrome P450 3A4 (Homo sapiens) (UniProt P08684); assay: qHTS Assay for Activators of Cytochrome P450 3A4 (AID 885); conditions: recombinant CYP3A4, Luciferin-PPXE luminescence, 60 min; series mostly up to 57.1 µM; also: nearly all actives have a fitted effect of over 65% in size
Method in brief: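 Signal was normalized against complete inhibition by 57 uM ketoconazole. The reaction used 20nM CYP3A4 with 25uM Luciferin-PPXE, 10-min compound preincubation and a 60-min NADPH-supported step at RT.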

[14] = Confirmation and Secondary Assay for Modulators of Hemoglobin Beta Chain Splicing at IVS2 654 locus (AID 910); conditions: HeLa EGFP-654 splicing reporter, GFP fluorescence, 48 h; series mostly up to 38.3 µM;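 also: HeLa cells stably carrying EGFP split by mutant beta-globin IVS2-654 intron; per-well total GFP intensity by laser scanning cytometry after 2-day treatment; % of control where 0% means no effect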
Method in brief: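 Readout: per-well total peak green fluorescence (488 nm ex, 500–520 nm em) from objects 5–250 µm, reflecting correct splicing of an EGFP-654 reporter. Compounds were applied for 2 days at 37 °C to overnight-plated HeLa EGFP-654 cells; controls were DMSO and 500 nM IVS2-654 PNA.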

[15] = Confirmation and Secondary Assay for Modulators of Hemoglobin Beta Chain Splicing at IVS2 705 locus (AID 930); conditions: HeLa EGFP-705 splicing reporter, GFP fluorescence, 48 h; series mostly up to 38.3 µM;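 also: HeLa cells stably expressing the EGFP-705 splicing reporter; GFP fluorescence per well restored by corrected splicing of the IVS2-705 intron in EGFP; % of control where 0% means no effect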
Method in brief: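 Assay measures total GFP intensity per well in HeLa EGFP-705 cells after 2 days with compound; mis-splicing normally truncates EGFP, so fluorescence indicates corrected splicing.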

[16] = NFAT Signaling Pathway (AID 444; active = well fitted curve in either direction with a large enough effect, not every such curve was filed as active); conditions: Jurkat NFAT-bla M1, carbachol, beta-lactamase ratio, 5 h; at 7.69 µM (top of the series) unless noted
Method in brief: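 Read-out: CCF4 FRET ratio (460 nm/530 nm) after 1 h RT dye loading, used for %activity and AC50 from titration series. Cells: Jurkat NFAT-β-lactamase/M1 line, treated with compound plus 1 uM carbachol for 5 h, 37 °C.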

[17] = target: Ubiquitin carboxyl-terminal hydrolase 1 (Homo sapiens) (UniProt O94782); assay: Inhibitors of USP1/UAF1: Pilot qHTS (AID 504865); conditions: purified USP1/UAF1, Ub-rhodamine cleavage fluorescence; series mostly up to 54.9 µM;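 also: rhodamine fluorescence freed from ubiquitin-rhodamine substrate followed over time; top concentration of the series differs between compounds; % is scaled to controls: 0 for no effect and ±100 for the full control effect; nearly all actives have a fitted effect of over 35% in size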
Ubiquitin carboxyl-terminal hydrolase 1 (Homo sapiens), sequence (O94782 whole entry, looked up): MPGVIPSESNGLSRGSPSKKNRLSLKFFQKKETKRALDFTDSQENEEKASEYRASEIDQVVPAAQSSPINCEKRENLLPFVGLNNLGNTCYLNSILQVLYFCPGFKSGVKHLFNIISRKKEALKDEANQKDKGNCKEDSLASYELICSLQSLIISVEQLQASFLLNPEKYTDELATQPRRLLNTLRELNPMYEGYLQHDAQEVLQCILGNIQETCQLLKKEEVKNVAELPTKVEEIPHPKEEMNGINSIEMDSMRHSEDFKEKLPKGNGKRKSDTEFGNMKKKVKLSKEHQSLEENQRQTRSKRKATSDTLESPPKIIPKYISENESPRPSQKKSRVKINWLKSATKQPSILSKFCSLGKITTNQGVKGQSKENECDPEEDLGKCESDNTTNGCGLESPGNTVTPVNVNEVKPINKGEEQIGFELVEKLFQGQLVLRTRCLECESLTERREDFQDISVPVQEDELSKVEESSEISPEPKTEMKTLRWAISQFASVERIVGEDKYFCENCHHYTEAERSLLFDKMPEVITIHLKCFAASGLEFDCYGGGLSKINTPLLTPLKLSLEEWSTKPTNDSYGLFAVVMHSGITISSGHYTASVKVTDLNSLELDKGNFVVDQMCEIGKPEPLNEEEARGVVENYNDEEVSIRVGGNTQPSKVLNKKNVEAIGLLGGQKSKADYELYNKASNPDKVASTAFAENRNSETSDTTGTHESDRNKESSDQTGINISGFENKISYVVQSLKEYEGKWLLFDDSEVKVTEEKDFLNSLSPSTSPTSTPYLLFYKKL
Method in brief: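 Deubiquitinase activity followed as kinetic rhodamine fluorescence release from 150 nM Ub-Rho. 1 nM USP1/UAF1 with compound, after 15 min room-temperature preincubation, in HEPES pH 7.8 buffer containing TCEP, EDTA, BSA and Tween-20.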

[18] = target: Cytochrome P450 2D6 (Homo sapiens) (UniProt P10635); assay: qHTS Assay for Inhibitors and Substrates of Cytochrome P450 2D6 (AID 891); conditions: recombinant CYP2D6, luciferin-ME EGE luminescence; series mostly up to 57.1 µM; also: potency is read from the fitted curve at half-maximal effect; nearly all actives have a fitted effect of over 60% in size
Cytochrome P450 2D6 (Homo sapiens), sequence (P10635 whole entry, looked up): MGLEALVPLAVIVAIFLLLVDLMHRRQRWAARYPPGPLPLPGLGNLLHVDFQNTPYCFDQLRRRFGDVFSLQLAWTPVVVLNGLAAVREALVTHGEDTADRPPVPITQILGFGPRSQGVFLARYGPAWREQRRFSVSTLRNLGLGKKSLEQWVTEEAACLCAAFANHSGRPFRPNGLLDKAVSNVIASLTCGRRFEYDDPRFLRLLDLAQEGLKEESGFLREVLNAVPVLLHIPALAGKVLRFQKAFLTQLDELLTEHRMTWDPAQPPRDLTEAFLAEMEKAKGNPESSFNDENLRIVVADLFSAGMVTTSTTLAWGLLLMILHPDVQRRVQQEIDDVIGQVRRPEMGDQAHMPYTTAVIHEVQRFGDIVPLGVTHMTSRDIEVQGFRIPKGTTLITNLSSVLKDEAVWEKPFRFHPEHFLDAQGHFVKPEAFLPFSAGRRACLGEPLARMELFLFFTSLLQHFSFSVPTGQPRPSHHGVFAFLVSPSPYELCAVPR
Method in brief: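 Human CYP2D6 (5 nM) with 30 uM Luciferin-ME EGE (at Km) in 100 mM KPO4, compound preincubated 10 min, then NADPH regeneration system for 60 min at room temperature. Luciferin read by luminescence; normalized to 1.43 uM quinidine.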

[19] = measured here: cell count channel max response
[20] = measured here: lipid channel max response

N#Cc1ccc(CN2CC3(CCN(C(=O)c4cnccn4)CC3)C2)cc1
15%: max response [8, 19]
inactive: Potency [1] > 11.4 µM | activity change, negative = inhibition [2] -10.3% | activity, negative = inhibition [3] 11.6% | Potency [4] > 46 µM | Potency [5] | Potency [6] | activity change, negative = inhibition [8] 3.16% | outcome [9]
active: Potency [7] 3.16 µM
20.2%: max response [8, 20]

c1ccc(Nc2ncnc3ccc(-c4cccnc4)cc23)cc1
active: Potency [10] 0.0794 µM | Potency [12] 2.51 µM
-20.7%: max response [8, 19]
-13.8%: max response [8, 20]
inactive: Potency [1] > 11.4 µM | activity, negative = inhibition [3] 19.3% | Potency [11] > 46 µM | Potency [4] > 46 µM | Potency [5] | Potency [6] | Potency [13] | Potency [14] | outcome [15] | activity change, negative = inhibition [8] 7.8% | outcome [9]

COc1ccccc1CN1CCCC2(CCN(C(=O)c3c(C)noc3C)CC2)C1
inactive: Potency [1] > 11.4 µM | Potency [10] | activity, negative = inhibition [3] -7.32% | Potency [4] > 46 µM | Potency [5] | Potency [6] | Potency [13] | activity change, negative = inhibition [8] 1.7% | outcome [9]
17.9%: max response [8, 20]
14.6%: max response [8, 19]

CN(C)C(=O)c1ccc(-c2nc(NCc3ccccc3)c3ccccc3n2)cc1
6.91%: max response [8, 19]
active: Potency [10] 15.8 µM
16.5%: max response [8, 20]
inactive: Potency [1] > 11.4 µM | activity change, negative = inhibition [16] 16% | activity, negative = inhibition [3] -21.7% | Potency [11] > 46 µM | Potency [4] > 46 µM | Potency [5] | Potency [13] | outcome [15] | activity change, negative = inhibition [8] 10.9% | Potency [17] | outcome [9]

CC(C)CN1CCC2(CC1)CCN(C(=O)c1cccc(F)c1)CC2
2.51%: max response [8, 20]
inactive: Potency [1] > 11.4 µM | activity change, negative = inhibition [2] -11.3% | activity, negative = inhibition [3] 0.382% | Potency [4] > 46 µM | Potency [5] | Potency [6] | activity change, negative = inhibition [8] 0.839% | outcome [9]
1.53%: max response [8, 19]
active: Potency [18] 5.01 µM

CN(C)C(=O)c1ccc(-c2nc(NCc3cccs3)c3ccccc3n2)cc1
15.6%: max response [8, 20]
inactive: Potency [1] > 11.4 µM | activity change, negative = inhibition [16] 28.9% | activity, negative = inhibition [3] -25% | Potency [11] > 46 µM | Potency [4] > 46 µM | Potency [5] | Potency [13] | Potency [14] | outcome [15] | activity change, negative = inhibition [8] 12.5% | outcome [9]
0.768%: max response [8, 19]
active: Potency [10] 12.6 µM

COC(=O)N1CCC2(CCN(Cc3ccccc3)CC2)CC1
-0.656%: max response [8, 19]
inactive: Potency [1] > 11.4 µM | activity change, negative = inhibition [2] -5.32% | activity, negative = inhibition [3] -1.16% | Potency [4] > 46 µM | Potency [5] | Potency [6] | activity change, negative = inhibition [8] 2.47% | outcome [9]
4.63%: max response [8, 20]
